ChEMBL document CHEMBL1201862, “PubChem BioAssay data set” (2004)
Hit rate of the full screen: of about 220,000 compounds, about 2,400 (1.1%) were called active. Inconclusive results (about 7%) are left out. No cut-off for these calls is given here. The full list was thinned out, with actives kept by preference.

biological target: Huntingtin (Homo sapiens) (UniProt P42858); assay: qHTS Multiplex Assay to Identify Dual Action Probes in a Cell Model of Huntington: Aggregate Formation (GFP). [Related pubchem assays: 1482, 1471 ]; assay type: functional
Sequence (P42858 whole entry): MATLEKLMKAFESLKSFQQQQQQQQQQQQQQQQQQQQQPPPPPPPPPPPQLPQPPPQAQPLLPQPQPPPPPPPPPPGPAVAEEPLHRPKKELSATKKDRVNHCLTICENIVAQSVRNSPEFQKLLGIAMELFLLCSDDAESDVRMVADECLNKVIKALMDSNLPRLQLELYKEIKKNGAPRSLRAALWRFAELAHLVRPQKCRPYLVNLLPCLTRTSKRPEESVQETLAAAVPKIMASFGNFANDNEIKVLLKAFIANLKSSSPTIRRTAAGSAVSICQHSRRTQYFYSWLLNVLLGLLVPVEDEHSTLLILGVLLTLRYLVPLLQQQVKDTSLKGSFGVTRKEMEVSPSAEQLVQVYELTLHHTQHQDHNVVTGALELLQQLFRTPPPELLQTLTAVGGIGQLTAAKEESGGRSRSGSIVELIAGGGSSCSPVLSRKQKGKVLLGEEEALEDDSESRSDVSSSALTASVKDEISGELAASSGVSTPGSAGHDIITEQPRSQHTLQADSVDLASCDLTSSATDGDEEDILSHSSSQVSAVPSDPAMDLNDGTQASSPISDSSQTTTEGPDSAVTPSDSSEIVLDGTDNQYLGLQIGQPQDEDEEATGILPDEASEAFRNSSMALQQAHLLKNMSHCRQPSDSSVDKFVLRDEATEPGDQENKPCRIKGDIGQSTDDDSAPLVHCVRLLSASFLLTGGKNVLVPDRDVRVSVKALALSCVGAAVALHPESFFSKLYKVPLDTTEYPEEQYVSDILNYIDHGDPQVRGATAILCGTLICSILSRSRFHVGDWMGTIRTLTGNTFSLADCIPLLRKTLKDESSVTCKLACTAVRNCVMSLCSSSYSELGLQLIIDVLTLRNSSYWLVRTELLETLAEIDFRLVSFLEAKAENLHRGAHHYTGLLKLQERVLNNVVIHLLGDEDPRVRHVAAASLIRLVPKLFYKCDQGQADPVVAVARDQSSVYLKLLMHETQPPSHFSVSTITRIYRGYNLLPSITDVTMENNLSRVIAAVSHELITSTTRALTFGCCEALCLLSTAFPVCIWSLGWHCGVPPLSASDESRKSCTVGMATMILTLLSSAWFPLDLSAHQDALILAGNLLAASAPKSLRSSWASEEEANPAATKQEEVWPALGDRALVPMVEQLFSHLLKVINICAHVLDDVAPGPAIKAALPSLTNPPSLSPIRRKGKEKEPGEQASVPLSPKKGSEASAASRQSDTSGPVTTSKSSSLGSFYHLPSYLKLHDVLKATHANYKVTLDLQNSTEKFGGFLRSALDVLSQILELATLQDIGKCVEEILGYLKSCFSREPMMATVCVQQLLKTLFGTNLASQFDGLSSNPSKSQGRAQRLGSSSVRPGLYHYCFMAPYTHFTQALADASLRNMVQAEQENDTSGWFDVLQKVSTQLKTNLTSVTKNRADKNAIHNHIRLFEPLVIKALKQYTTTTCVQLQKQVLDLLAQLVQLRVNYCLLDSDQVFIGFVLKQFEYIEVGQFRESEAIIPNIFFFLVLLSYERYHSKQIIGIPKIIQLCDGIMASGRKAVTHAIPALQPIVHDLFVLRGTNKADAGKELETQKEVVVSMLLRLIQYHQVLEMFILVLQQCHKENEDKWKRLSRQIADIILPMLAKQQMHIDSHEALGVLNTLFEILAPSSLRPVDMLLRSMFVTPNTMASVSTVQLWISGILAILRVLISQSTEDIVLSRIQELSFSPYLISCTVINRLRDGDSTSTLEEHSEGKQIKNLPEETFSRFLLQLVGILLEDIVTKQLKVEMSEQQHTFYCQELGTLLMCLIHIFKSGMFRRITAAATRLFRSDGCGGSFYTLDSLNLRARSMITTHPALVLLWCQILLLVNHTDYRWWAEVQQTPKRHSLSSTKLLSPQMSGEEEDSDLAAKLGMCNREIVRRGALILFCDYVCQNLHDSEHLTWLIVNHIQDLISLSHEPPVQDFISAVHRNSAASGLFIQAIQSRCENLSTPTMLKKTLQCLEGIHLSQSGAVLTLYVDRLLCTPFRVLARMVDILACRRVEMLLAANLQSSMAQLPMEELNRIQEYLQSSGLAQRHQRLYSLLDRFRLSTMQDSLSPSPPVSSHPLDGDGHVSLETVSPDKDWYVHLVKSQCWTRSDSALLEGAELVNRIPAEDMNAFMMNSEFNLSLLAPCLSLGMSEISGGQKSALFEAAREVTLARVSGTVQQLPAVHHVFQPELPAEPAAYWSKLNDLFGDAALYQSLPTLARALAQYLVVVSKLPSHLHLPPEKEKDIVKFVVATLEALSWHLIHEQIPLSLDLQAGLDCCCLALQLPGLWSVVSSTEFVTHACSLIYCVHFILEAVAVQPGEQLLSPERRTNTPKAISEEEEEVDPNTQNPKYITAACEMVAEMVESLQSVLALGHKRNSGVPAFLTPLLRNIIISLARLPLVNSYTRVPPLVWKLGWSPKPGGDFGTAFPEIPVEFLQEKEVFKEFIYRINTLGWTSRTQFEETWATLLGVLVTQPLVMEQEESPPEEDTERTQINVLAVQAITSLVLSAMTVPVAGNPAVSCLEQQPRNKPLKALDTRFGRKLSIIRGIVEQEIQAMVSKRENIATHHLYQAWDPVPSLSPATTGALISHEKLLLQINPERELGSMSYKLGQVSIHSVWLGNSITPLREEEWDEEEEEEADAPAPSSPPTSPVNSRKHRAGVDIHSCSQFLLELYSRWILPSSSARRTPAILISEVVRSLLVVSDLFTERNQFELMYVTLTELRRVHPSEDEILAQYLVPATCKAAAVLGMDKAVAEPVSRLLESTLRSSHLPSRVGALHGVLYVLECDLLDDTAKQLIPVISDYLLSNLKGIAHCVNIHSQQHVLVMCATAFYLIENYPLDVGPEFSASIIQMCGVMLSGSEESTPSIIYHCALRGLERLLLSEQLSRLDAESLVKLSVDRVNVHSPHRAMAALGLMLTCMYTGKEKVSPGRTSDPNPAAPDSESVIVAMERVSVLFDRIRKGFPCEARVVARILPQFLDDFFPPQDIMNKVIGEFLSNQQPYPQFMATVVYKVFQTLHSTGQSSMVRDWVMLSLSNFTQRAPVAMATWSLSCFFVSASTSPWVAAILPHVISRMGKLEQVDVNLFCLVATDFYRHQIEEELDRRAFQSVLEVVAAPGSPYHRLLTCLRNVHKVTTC

SMILES | Potency
Cc1nnc2sc(SCc3ccc(Cl)cc3)nn2c1=O | 891 µM (active)
CCOC(=O)Cn1c(-c2ccccn2)nc2ccccc21 | 224 µM (active)
CN(C)CCN(C(=O)c1ccc(S(=O)(=O)N(C)C)cc1)c1nc2cc3c(cc2s1)OCCO3 | 141 µM (active)
O=C1C2C3C=CC(C3)C2C(=O)N1CCCO (stereo not drawn) | 89.1 µM (active)
CCOc1ccc(S(=O)(=O)n2ccc(C)n2)c2ccccc12 | 56.2 µM (active)
CCOC(=O)c1c(NC(=O)C2=C(C)N=C(S)NC2c2ccc(F)cc2)sc(C)c1C (stereo not drawn) | 112 µM (active)
O=C(c1nc2nc(-c3ccccc3)cc(C(F)(F)F)n2n1)N1CCOCC1 | 112 µM (active)
CCOC(=O)c1ccc(N2CN(CCc3ccccc3)CN=C2S)cc1 | 112 µM (active)
